Screening data as filed in PubChem BioAssay.
The list is not random: actives were taken first. Their share in the collection is about 0.9%.
PPARg SRC2 recr = PPARgamma-driven SRC-2 recruitment agonism; P37231; 200,000 compounds, 0.34% hits; activation, % at 8 µM; AID 1032; PPARgamma LBD-SRC-2 recruitment, biochemical;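 further: 0% = vehicle and 100% = reference agonist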
SRC1 TRFRET art = counter-screen for PPARgamma SRC-1 recruitment agonists: TR-FRET artefact; TR-FRET detection artefact counter-screen, emission ratio; hits give high values; TR-FRET ratio at 8 µM; AID 1051; 99,000 compounds, 0.34% hits; in the data active means TR-FRET ratio above about 2300
TR-FRET SRC-2 ct = TR-FRET artefact, counter-screen to PPARgamma/SRC-2 agonist assay | hits give high values | TR-FRET ratio at 8 µM | 200,000 compounds, 0.4% hits | AID 1049; in the data active means TR-FRET ratio above about 2000
SRC3 TRFRET art = counter-screen for PPARgamma SRC-3 recruitment agonists: TR-FRET artefact. PPARgamma/SRC-3 format; hits give high values. TR-FRET ratio at 8 µM. 99,000 compounds, 0.39% hits; in the data active means TR-FRET ratio above about 2000
PPARg SRC-3 ag = PPARgamma-driven SRC-3 recruitment agonism. P37231. biochemical PPARgamma/SRC-3 coactivator recruitment assay. activation, % at 8 µM. 200,000 compounds, 0.26% hits. AID 731; in the data active means activation above about 23%;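 further: 0% = DMSO and 100% = reference agonist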
PPARg SRC-1 ag = agonists of human PPARgamma SRC-1 coactivator recruitment; activation, % at 8 µM; PPARgamma-SRC-1 coactivator recruitment biochemical assay; 200,000 compounds, 0.41% hits; AID 631; in the data active means activation above about 19%;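 further: 0% = DMSO and 100% = reference agonist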
PPARg SRC2 conf = human PPARgamma SRC-2 recruitment agonism, confirmation; shares compounds with PPARg SRC-3 ag; biochemical SRC-2 recruitment by PPARgamma; activation, % at 8 µM; 790 compounds, 52% hits;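 further: 0% = vehicle alone and 100% = reference agonist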
PPARg SRC1 conf = confirmation of agonists of SRC-1 recruitment by human PPARgamma; shares compounds with PPARg SRC-3 ag; PPARgamma–SRC-1 coactivator recruitment biochemical assay; activation, % at 8 µM; 790 compounds, 43% hits; AID 1300; in the data active means activation above about 20%;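 further: 0% = vehicle wells and 100% = reference agonist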
PPARg SRC3 conf = confirmation of agonists of SRC-3 recruitment by human PPARgamma. 790 compounds, 29% hits. activation, % at 8 µM. shares compounds with PPARg SRC-3 ag. biochemical PPARgamma-SRC-3 coactivator recruitment, agonist mode; in the data active means activation above about 24%;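 further: 0% = vehicle wells and 100% = reference agonist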
Target sequence (P37231 whole entry, looked up): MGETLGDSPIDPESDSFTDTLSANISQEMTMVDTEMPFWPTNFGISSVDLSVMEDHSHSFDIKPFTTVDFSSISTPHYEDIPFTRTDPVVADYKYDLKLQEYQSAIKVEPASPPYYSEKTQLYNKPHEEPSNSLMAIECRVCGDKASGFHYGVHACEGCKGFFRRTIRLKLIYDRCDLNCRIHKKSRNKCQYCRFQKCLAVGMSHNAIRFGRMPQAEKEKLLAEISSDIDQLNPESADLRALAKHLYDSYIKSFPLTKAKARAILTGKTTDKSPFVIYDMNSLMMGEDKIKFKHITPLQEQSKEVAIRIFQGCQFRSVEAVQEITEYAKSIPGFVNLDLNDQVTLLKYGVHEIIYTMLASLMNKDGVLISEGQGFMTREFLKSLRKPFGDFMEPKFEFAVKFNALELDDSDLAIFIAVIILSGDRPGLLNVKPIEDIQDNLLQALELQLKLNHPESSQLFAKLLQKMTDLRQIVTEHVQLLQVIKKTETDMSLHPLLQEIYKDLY
Target sequence (Q9Y6Q9 whole entry, looked up): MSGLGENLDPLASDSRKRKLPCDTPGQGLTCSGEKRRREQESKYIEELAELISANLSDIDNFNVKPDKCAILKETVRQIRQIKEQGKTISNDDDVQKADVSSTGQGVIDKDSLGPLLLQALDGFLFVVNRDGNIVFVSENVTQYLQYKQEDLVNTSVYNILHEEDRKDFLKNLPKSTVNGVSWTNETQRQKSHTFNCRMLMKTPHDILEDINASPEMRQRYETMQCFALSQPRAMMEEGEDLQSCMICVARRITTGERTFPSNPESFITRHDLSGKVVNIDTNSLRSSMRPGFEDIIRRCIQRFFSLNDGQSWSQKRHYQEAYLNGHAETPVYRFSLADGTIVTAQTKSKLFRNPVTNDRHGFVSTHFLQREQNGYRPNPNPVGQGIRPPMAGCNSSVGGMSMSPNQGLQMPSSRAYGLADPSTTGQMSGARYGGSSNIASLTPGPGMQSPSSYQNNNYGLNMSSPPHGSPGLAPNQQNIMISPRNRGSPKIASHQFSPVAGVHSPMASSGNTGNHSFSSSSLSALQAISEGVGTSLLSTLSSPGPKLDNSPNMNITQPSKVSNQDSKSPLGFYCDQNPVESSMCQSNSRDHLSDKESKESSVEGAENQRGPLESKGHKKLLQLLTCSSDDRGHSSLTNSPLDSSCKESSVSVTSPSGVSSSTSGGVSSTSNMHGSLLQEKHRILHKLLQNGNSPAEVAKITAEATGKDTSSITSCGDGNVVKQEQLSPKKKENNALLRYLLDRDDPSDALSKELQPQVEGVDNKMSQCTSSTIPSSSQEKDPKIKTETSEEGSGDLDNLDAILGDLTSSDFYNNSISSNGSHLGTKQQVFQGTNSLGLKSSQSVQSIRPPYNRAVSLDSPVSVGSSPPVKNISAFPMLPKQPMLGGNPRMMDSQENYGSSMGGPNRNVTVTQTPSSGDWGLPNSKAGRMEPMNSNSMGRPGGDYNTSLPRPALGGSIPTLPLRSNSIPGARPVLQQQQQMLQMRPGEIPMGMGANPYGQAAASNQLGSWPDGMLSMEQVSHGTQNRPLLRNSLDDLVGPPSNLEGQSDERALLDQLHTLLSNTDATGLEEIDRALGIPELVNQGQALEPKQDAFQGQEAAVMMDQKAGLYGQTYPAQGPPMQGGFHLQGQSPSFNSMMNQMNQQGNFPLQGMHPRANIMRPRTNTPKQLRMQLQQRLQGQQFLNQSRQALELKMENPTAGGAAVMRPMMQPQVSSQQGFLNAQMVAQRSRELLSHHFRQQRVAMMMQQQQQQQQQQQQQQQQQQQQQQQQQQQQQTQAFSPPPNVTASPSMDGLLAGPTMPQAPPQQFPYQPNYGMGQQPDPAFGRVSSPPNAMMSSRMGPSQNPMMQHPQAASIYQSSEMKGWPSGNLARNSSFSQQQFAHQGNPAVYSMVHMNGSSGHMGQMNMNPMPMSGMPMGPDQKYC
Starred values were filed as active, the others as inactive. Unless noted, no stated cut-off is given here; in the data, active means activation above about 22%; inactive means the rest.

Screening CC1SC2(NC1=O)C1CC3CC(C1)CC2C3 (stereo unspecified) returned PPARg SRC2 recr -2, SRC1 TRFRET art 1810, TR-FRET SRC-2 ct 1530, SRC3 TRFRET art 1459, PPARg SRC-3 ag 0 and PPARg SRC-1 ag -2.
For NS(=O)(=O)c1ccc(CCNC(=O)c2cc(-c3ccccn3)nc3ccc(Br)cc23)cc1 the results were PPARg SRC2 recr 11, SRC1 TRFRET art 2153, TR-FRET SRC-2 ct 1850, SRC3 TRFRET art 2530*, PPARg SRC-3 ag 15, PPARg SRC-1 ag 22*, PPARg SRC2 conf 5, PPARg SRC1 conf 5 and PPARg SRC3 conf 6.
For CC(C(=O)Nc1ccc(F)c(F)c1F)N(C)CC(=O)Nc1ccccc1Br (stereo unspecified) the results were PPARg SRC2 recr 7, SRC1 TRFRET art 1795, TR-FRET SRC-2 ct 1554, SRC3 TRFRET art 1713, PPARg SRC-3 ag 1 and PPARg SRC-1 ag 4.
`CCn1c(=O)cc(SCC(=O)NCc2ccco2)c2ccccc21` gave PPARg SRC2 recr 33*, TR-FRET SRC-2 ct 1824, PPARg SRC-3 ag 30*, PPARg SRC-1 ag 22*, PPARg SRC2 conf 27*, PPARg SRC1 conf 18 and PPARg SRC3 conf 16.
`COc1ccc(Nc2nc(Nc3ccc(OC)cc3)nc(SC3=NCCS3)n2)cc1` gave PPARg SRC2 recr -1, TR-FRET SRC-2 ct 1395, PPARg SRC-3 ag -5 and PPARg SRC-1 ag -7.
Screening COc1cc(CNc2ccc(N3CCCC3)cc2)cc(Cl)c1OC returned PPARg SRC2 recr 1, SRC1 TRFRET art 1823, TR-FRET SRC-2 ct 1390, SRC3 TRFRET art 1865, PPARg SRC-3 ag 7 and PPARg SRC-1 ag -1.
`Cc1cc(NC(=O)c2cc(-c3cccs3)nc3ccccc23)no1` gave PPARg SRC2 recr 16, TR-FRET SRC-2 ct 1659, PPARg SRC-3 ag 8 and PPARg SRC-1 ag 5.
COc1cccc(C2/C(=C(\O)c3ccc(OC)c(OC)c3)C(=O)C(=O)N2c2cc(C)on2)c1 (stereo unspecified) was read as PPARg SRC2 recr 29*, TR-FRET SRC-2 ct 1910, PPARg SRC-3 ag 28*, PPARg SRC-1 ag 17, PPARg SRC2 conf 24*, PPARg SRC1 conf 17 and PPARg SRC3 conf 15.
For C=CCn1c(-c2cccc(Cl)c2)n[nH]c1=S the results were PPARg SRC2 recr 20, TR-FRET SRC-2 ct 2008*, PPARg SRC-3 ag 28*, PPARg SRC-1 ag 25*, PPARg SRC2 conf 20, PPARg SRC1 conf 14 and PPARg SRC3 conf 13.
C/C(=N/NS(=O)(=O)c1ccc(C)cc1)c1cccc(NC(=O)c2cccc(Cl)c2)c1 was read as PPARg SRC2 recr 7, TR-FRET SRC-2 ct 1498, PPARg SRC-3 ag -1 and PPARg SRC-1 ag 9.
For CCOC(=O)c1cccc(NC(=O)CSc2nnc(COc3ccccc3C)o2)c1 the results were PPARg SRC2 recr 5, TR-FRET SRC-2 ct 1625, PPARg SRC-3 ag 7, PPARg SRC-1 ag 20*, PPARg SRC2 conf 5, PPARg SRC1 conf 4 and PPARg SRC3 conf 3.
`CCSc1nc(N)c2c3c(sc2n1)CCC3` gave PPARg SRC2 recr 28*, TR-FRET SRC-2 ct 2185*, PPARg SRC-3 ag 32*, PPARg SRC-1 ag 18, PPARg SRC2 conf 20, PPARg SRC1 conf 13 and PPARg SRC3 conf 13.
For Brc1cc(Br)c2nc(-c3ccc(N4CCOCC4)cc3)ccc2c1 the results were PPARg SRC2 recr 22*, TR-FRET SRC-2 ct 2276*, PPARg SRC-3 ag 35*, PPARg SRC-1 ag 25*, PPARg SRC2 conf 24*, PPARg SRC1 conf 14 and PPARg SRC3 conf 16.
`CC(=O)Nc1ccc(N/C=C/C(=O)c2ccco2)cc1` gave PPARg SRC2 recr 5, TR-FRET SRC-2 ct 1573, PPARg SRC-3 ag -2 and PPARg SRC-1 ag 3.
Screening NS(=O)(=O)c1ccc(CNC(=O)c2cc(-c3ccccn3)nc3ccc(Cl)cc23)cc1 returned PPARg SRC2 recr 64*, SRC1 TRFRET art 3155*, TR-FRET SRC-2 ct 2879*, SRC3 TRFRET art 3729*, PPARg SRC-3 ag 54*, PPARg SRC-1 ag 63*, PPARg SRC2 conf 33*, PPARg SRC1 conf 27* and PPARg SRC3 conf 18.
Screening COc1cc2oc(=O)cc(C)c2c(OC)c1OC returned PPARg SRC2 recr 3, SRC1 TRFRET art 1724, TR-FRET SRC-2 ct 1448, SRC3 TRFRET art 1792, PPARg SRC-3 ag 2 and PPARg SRC-1 ag 6.
For CCn1c(SC(=O)NC2CCCCC2)nnc1-c1cccs1 the results were PPARg SRC2 recr 22*, TR-FRET SRC-2 ct 1842, PPARg SRC-3 ag 29*, PPARg SRC-1 ag 24*, PPARg SRC2 conf 21, PPARg SRC1 conf 19 and PPARg SRC3 conf 14.
For Clc1cccc(-c2ccc(C=Nc3ccc(N4CCOCC4)cc3)o2)c1Cl the results were PPARg SRC2 recr 27*, SRC1 TRFRET art 2633*, TR-FRET SRC-2 ct 2206*, SRC3 TRFRET art 1962, PPARg SRC-3 ag 20, PPARg SRC-1 ag 24*, PPARg SRC2 conf 36*, PPARg SRC1 conf 29* and PPARg SRC3 conf 23.
`CCOC(=O)c1sc(=NC(=O)c2cccs2)n(C)c1C` gave PPARg SRC2 recr 10, SRC1 TRFRET art 1624, TR-FRET SRC-2 ct 1596, SRC3 TRFRET art 1752, PPARg SRC-3 ag -1 and PPARg SRC-1 ag 2.
`CN1/C(=C\C(=O)c2ccco2)C(C)(C)c2ccccc21` gave PPARg SRC2 recr 19, TR-FRET SRC-2 ct 1942, PPARg SRC-3 ag 26*, PPARg SRC-1 ag 5, PPARg SRC2 conf 19, PPARg SRC1 conf 11 and PPARg SRC3 conf 13.
Screening O=C(Nc1nc(-c2ccc(S(=O)(=O)N3CCCCCC3)cc2)cs1)c1ccccc1 returned PPARg SRC2 recr 15, TR-FRET SRC-2 ct 2426*, PPARg SRC-3 ag 8, PPARg SRC-1 ag 21*, PPARg SRC2 conf 52*, PPARg SRC1 conf 39* and PPARg SRC3 conf 33*.
For CCOC(=O)c1sc(=NC(=O)COc2ccc(Cl)cc2)n(C)c1C the results were PPARg SRC2 recr 5, SRC1 TRFRET art 1669, TR-FRET SRC-2 ct 1448, SRC3 TRFRET art 1434, PPARg SRC-3 ag 3 and PPARg SRC-1 ag -3.
Screening Cc1cccc(N2CCN(C(=O)c3ccncc3)CC2C)c1 (stereo unspecified) returned PPARg SRC2 recr -4, TR-FRET SRC-2 ct 1601, PPARg SRC-3 ag 2 and PPARg SRC-1 ag 0.
